Test results taken from paper PMC8384837, “Expanding the binding specificity for RNA recognition by a PUF domain”.

molecular target: PUM1 PUF domain R4-SRS (Homo sapiens, UniProt Q14671 828-1176, N971S;H972R;Q975S); test: yeast three-hybrid, YBZ-1, SC-Leu-His + 0.5 mM 3-AT, 4 days; settings: tags: N-Gal4 AD-HA kept; label: inside an RPR1-promoter hybrid RNA with tandem MS2 sites; ssRNA
Summary of the method: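 Sequencing with Illumina followed PCR amplification of the repeat regions from transformants grown four days on SC-Leu (input) or SC-Leu-His + 0.5 mM 3-AT (selection). The transformants were strain YBZ-1 with a LexA–MS2 coat fusion and a HIS3 reporter, carrying Pumilio-1 PUF domain libraries and matching RNA elements. The interaction score is the log change in variant frequency from input to selection, computed in log2 with a pseudocount of 1 for absent variants.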

How did the binding signal turn out when “GGCUAGAACUAGUGGAUCCCCCGGCGCCCGGCGGCUCGAGCCCGGGUAAGUGUACAUAGUCUGCAUGCCGCCGGGCGCCAUGCCUGCAGGUCGACUCUAGAAAACAUG” was run?
The binding signal was 1.59 log2 enrichment (interaction score).

Which binding signal does the source give for “GGCUAGAACUAGUGGAUCCCCCGGCGCCCGGCGGCUCGAGCCCGGGUAAGUGUAUAUAGUCUGCAUGCCGCCGGGCGCCAUGCCUGCAGGUCGACUCUAGAAAACAUG” here?
The binding signal was 0.95 log2 enrichment (interaction score).

How did the binding signal turn out when “GGCUAGAACUAGUGGAUCCCCCGGCGCCCGGCGGCUCGAGCCCGGGUAAGUGUAAAUAGUCUGCAUGCCGCCGGGCGCCAUGCCUGCAGGUCGACUCUAGAAAACAUG” was run?
The binding signal was 3.11 log2 enrichment (interaction score).
